Compound activity: PubChem, several laboratories
An excerpt weighted towards active compounds, which were near 3.9% of everything screened.
Bead autofluor: flagged as autofluorescent in microsphere protease counterscreen; compound autofluorescence counterscreen, microsphere flow cytometry; hits give high values; fluorescence intensity (no concentration beside the values); 3.1% of 360,000 active; in the data active = fluorescence intensity above about 16000; inconclusive = no clear call, values can overlap the other calls
BoNT A protease: BoNT A light chain protease inhibition; 0.17% of 360,000 active; multiplex microsphere protease substrate cleavage, flow cytometry; inhibition, % at 10 µM
CCHF vOTU inh-1: CCHFV vOTU protease inhibition | AID 651958 | Pep-AMC fluorescence | inhibition, % at 11.5 µM | 0.55% of 370,000 active; in the data active = inhibition above about 30%
BoNT F protease: blocks Botulinum neurotoxin F light chain protease. AID 588497. inhibition, % at 10 µM. 0.22% of 360,000 active. Multiplex microsphere protease cleavage assay, flow cytometry; in the data active = inhibition above about 35%, passing the limit was not always enough; inconclusive = no clear call, values can overlap the other calls
SARS 3CLpro inh: SARS-CoV 3CLpro protease inhibition; P0C6X7; recombinant SARS-CoV 3CLpro, quenched FRET peptide cleavage; inhibition, % at 6 µM; 0.14% of 290,000 active; in the data active = inhibition above about 12%
Anthrax LF inh2: blocks Bacillus anthracis lethal factor protease; P15917; multiplex microsphere protease cleavage assay, LF; inhibition, % at 10 µM; 0.12% of 360,000 active
Target sequence (P15917 whole entry, looked up): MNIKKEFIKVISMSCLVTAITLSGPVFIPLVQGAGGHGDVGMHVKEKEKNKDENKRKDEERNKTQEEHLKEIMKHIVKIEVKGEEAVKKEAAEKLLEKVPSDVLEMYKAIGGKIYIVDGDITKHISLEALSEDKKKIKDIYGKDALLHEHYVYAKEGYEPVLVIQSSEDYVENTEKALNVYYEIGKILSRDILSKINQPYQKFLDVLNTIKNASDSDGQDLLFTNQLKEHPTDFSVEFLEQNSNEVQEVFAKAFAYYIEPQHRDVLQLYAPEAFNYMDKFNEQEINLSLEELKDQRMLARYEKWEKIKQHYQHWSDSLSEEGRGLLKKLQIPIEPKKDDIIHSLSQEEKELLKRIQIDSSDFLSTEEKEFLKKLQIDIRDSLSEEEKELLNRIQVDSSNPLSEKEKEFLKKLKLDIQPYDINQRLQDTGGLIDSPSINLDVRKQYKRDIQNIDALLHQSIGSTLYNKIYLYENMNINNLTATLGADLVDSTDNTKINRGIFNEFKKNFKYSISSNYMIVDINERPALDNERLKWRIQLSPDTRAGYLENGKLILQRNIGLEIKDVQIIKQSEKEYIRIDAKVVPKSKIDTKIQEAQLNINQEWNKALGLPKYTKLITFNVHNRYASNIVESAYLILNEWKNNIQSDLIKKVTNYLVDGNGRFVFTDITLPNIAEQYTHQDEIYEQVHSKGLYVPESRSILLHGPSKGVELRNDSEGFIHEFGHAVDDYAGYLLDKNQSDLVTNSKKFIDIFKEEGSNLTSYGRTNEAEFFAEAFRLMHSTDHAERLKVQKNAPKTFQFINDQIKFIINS
CCHF vOTU inh-2: confirmation of CCHF virus vOTU protease inhibitors; shares compounds with CCHF vOTU inh-1; Recombinant CCHFV vOTU, Pep-AMC fluorescence; inhibition, % at 11.5 µM; 17% of 1,900 active; AID 686976; in the data active = inhibition above about 30%
A number is an active result. Cut-off read from the data, not from the text of the source, unless noted: active = inhibition above about 30%; inconclusive = no clear call, values can overlap the other calls; inactive = below that.

For Cc1cccc(C(=O)Nc2cccc(C(=O)N/N=C/c3cccc(C)n3)c2)c1 the results were Bead autofluor inactive, BoNT A protease inactive, CCHF vOTU inh-1 inactive, BoNT F protease inactive, SARS 3CLpro inh inactive and Anthrax LF inh2 inactive.
CC1=C(C(=O)N(C(C)C)C(C)C)CC(CC(=O)NC(c2ccccc2)c2ccccc2)C(=O)N1Cc1ccc(C(C)(C)C)cc1 (stereo not drawn) was read as Bead autofluor inactive, BoNT A protease inactive, CCHF vOTU inh-1 35, BoNT F protease inactive, Anthrax LF inh2 inactive and CCHF vOTU inh-2 inactive.
Screening CCNC(=O)C1(C)CCN(C(=O)c2ccc(OC)cc2)C1 (stereo not drawn) returned Bead autofluor inactive, BoNT A protease inactive, CCHF vOTU inh-1 inactive, BoNT F protease inactive and Anthrax LF inh2 inactive.
Screening COc1nc(-c2ccc(C)cc2)ccc1-c1noc(-c2ccco2)n1 returned Bead autofluor inactive, BoNT A protease inactive, CCHF vOTU inh-1 inactive, BoNT F protease inactive, SARS 3CLpro inh inactive and Anthrax LF inh2 inactive.
Screening O=C(Nc1ccccc1C(=O)O)c1cccc(NC(=O)c2ccc(Br)o2)c1 returned Bead autofluor inactive, BoNT A protease inactive, CCHF vOTU inh-1 30, BoNT F protease inactive, SARS 3CLpro inh inactive, Anthrax LF inh2 inactive and CCHF vOTU inh-2 inactive.
Cn1c(Cc2cccs2)nnc1SCC(=O)Nc1ccc2cn[nH]c2c1 was read as CCHF vOTU inh-1 31 and CCHF vOTU inh-2 inactive.
For COc1ccccc1N(C)S(=O)(=O)c1ccc(C(=O)NNC(=O)c2ccccc2O)cc1 the results were Bead autofluor inactive, BoNT A protease inactive, CCHF vOTU inh-1 29.7, BoNT F protease inactive, Anthrax LF inh2 inactive and CCHF vOTU inh-2 inactive.
Screening Cc1c(C(=O)O)sc(S(=O)(=O)N2CCN(C(=O)Cc3ccccc3Cl)CC2)c1C(=O)O returned Bead autofluor inactive, BoNT A protease inactive, CCHF vOTU inh-1 inactive, BoNT F protease inactive and Anthrax LF inh2 inactive.
CC(=O)c1cccc(NC(=O)C2=CC(c3cccs3)=NS(=O)(=O)N2C)c1 was read as Bead autofluor inactive, BoNT A protease inactive, CCHF vOTU inh-1 inactive, BoNT F protease inactive, SARS 3CLpro inh inactive and Anthrax LF inh2 inactive.
For O=C(NNC(=O)C1COc2ccccc2O1)c1ccccc1O (stereo not drawn) the results were Bead autofluor inactive, BoNT A protease inactive, CCHF vOTU inh-1 inactive, BoNT F protease inactive and Anthrax LF inh2 inactive.
Screening O=c1[nH]c(C2CCN(S(=O)(=O)c3ccccc3C(F)(F)F)CC2)nc2c1nnn2Cc1ccccc1 returned Bead autofluor inactive, BoNT A protease inactive, CCHF vOTU inh-1 inactive, BoNT F protease inactive, SARS 3CLpro inh inactive and Anthrax LF inh2 inactive.
For Nc1ccc(N(CCO)CCO)cc1 the results were Bead autofluor inactive, BoNT A protease inactive, CCHF vOTU inh-1 57, BoNT F protease inactive, SARS 3CLpro inh inactive, Anthrax LF inh2 inactive and CCHF vOTU inh-2 inactive.
Screening CN1CCN(C2=C(NS(=O)(=O)c3ccccc3)C(=O)c3ccccc3C2=O)CC1 returned Bead autofluor inactive, BoNT A protease inactive, BoNT F protease inactive, SARS 3CLpro inh inactive and Anthrax LF inh2 inactive.
Cc1cc(=O)n2c3c(c4c(cc13)c(CN(C)C)cc(=O)n4C)OC2 was read as Bead autofluor inactive, BoNT A protease inactive, CCHF vOTU inh-1 90, BoNT F protease inactive, Anthrax LF inh2 inactive and CCHF vOTU inh-2 51.
Screening CN[C@H]1C[C@H]2c3cc(-c4ccc5c(c4)OCO5)ccc3CCN2C[C@H]1[C@H](C)O returned CCHF vOTU inh-1 inactive.
`CCN1CCN(C2=C(NS(=O)(=O)c3ccccc3)C(=O)c3ccccc3C2=O)CC1` gave Bead autofluor inactive, BoNT A protease inactive, CCHF vOTU inh-1 46, BoNT F protease inactive, SARS 3CLpro inh inactive, Anthrax LF inh2 inactive and CCHF vOTU inh-2 inactive.
CN1CCN(C2=C(Cl)C(=O)c3ccccc3C2=O)CC1 was read as Bead autofluor inactive, BoNT A protease inactive, CCHF vOTU inh-1 106, BoNT F protease inactive, Anthrax LF inh2 inactive and CCHF vOTU inh-2 99.
Screening COc1ccccc1N1CCN(c2ccc(S(=O)(=O)N3CCN(C)CC3)cn2)CC1 returned Bead autofluor inactive, BoNT A protease inactive, CCHF vOTU inh-1 33, BoNT F protease inactive, Anthrax LF inh2 inactive and CCHF vOTU inh-2 inactive.
`COc1ccc(C(=O)/C=C/c2ccc(OCc3ccccc3)cc2)cc1CSCC(=O)O` gave Bead autofluor inactive, BoNT A protease inactive, CCHF vOTU inh-1 36.2, BoNT F protease inactive, SARS 3CLpro inh inactive, Anthrax LF inh2 inactive and CCHF vOTU inh-2 inactive.
`Cc1coc2c1c(C)cc1oc(=O)c(CC(=O)NCCCN3CCCC3=O)c(C)c12` gave Bead autofluor inactive, BoNT A protease inactive, CCHF vOTU inh-1 inactive, BoNT F protease inactive, SARS 3CLpro inh inactive and Anthrax LF inh2 inactive.
Screening Cc1ccc(NC(=O)c2cccc3c2-c2ccccc2C3=O)cc1C returned Bead autofluor inactive, BoNT A protease inactive, CCHF vOTU inh-1 inactive, BoNT F protease inactive, SARS 3CLpro inh inactive and Anthrax LF inh2 inactive.
For O=C(O)CSCc1cnn(-c2ccccc2)c1-n1cccc1 the results were Bead autofluor inactive, BoNT A protease inactive, CCHF vOTU inh-1 inactive, BoNT F protease inactive, SARS 3CLpro inh inactive and Anthrax LF inh2 inactive.
For COC(=O)C1=C(C)N(Cc2cccc(C(F)(F)F)c2)C(=NCc2ccc(C(F)(F)F)cc2)NC1c1ccc(C(F)(F)F)cc1 (stereo not drawn) the results were CCHF vOTU inh-1 40.2 and CCHF vOTU inh-2 inactive.
Cc1cc(NC(=O)c2ccccc2)no1 was read as Bead autofluor inactive, BoNT A protease inactive, CCHF vOTU inh-1 inactive, BoNT F protease inactive, SARS 3CLpro inh inactive and Anthrax LF inh2 inactive.
Screening CC(=O)N1c2ccccc2N=C(c2ccc(C(F)(F)F)cc2)C1C(=O)NC(C)C (stereo not drawn) returned CCHF vOTU inh-1 30 and CCHF vOTU inh-2 inactive.
`O=C(Nc1ccc(S(=O)(=O)Nc2nccs2)cc1)/C(=C/c1ccccc1Cl)NC(=O)c1ccccc1` gave Bead autofluor inactive, BoNT A protease inactive, CCHF vOTU inh-1 32, BoNT F protease inactive, SARS 3CLpro inh inactive, Anthrax LF inh2 inactive and CCHF vOTU inh-2 inactive.
Screening CCCCNC(=O)Nc1ccccc1CC returned Bead autofluor inactive, BoNT A protease inactive, CCHF vOTU inh-1 inactive, BoNT F protease inconclusive, SARS 3CLpro inh inactive and Anthrax LF inh2 inactive.
Screening COc1cccc(CNC(=O)c2cc(=O)[nH]c3ccc(S(=O)(=O)N4CCOCC4)cc23)c1 returned Bead autofluor inactive, BoNT A protease inactive, CCHF vOTU inh-1 inactive, BoNT F protease inactive and Anthrax LF inh2 inactive.
COc1cccc(-c2nc3nc(C)cc(C)n3c2Nc2ccc3c(c2)OCCO3)c1 was read as Bead autofluor inactive, BoNT A protease inactive, CCHF vOTU inh-1 inactive, BoNT F protease inactive and Anthrax LF inh2 inactive.
